High-throughput results (PubChem BioAssay)
Only some compounds are listed: those with a hit (about 19% of all), similar ones and a draw of the others.
HepG2 tox – counter-screen for TGF-b inhibitors: cytotoxicity in HepG2 cells | HepG2 CAGA-GFP viability, ATP luminescence, 18 h | Potency, µM (series often up to 46.1 µM), for the others: top-dose activity change, negative = cytotoxicity, most hits filed as cytotoxic | 410,000 compounds, 0.76% hits | AID 588856; also: potency is read from the fitted curve at half-maximal effect
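CellTiter-Glo luminescence gave cytotoxicity after 18 hours at 37 degrees C. The cells were HepG2 CAGA-GFP in 1% FBS DMEM, stimulated with 500 pg/mL TGF-beta after compound addition. %Activity was normalised to no-cell wells (complete cell-killing) and DMSO (no toxicity), and curves were fitted and classified.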
TDP1 cell CPT – growth inhibition of DT40 Tdp1-/-;hTDP1 cells with camptothecin (screen for TDP1 inhibitors); chicken DT40 Tdp1-/-;hTDP1 cells + 20 nM CPT, ATP luminescence, 48 h; Potency, µM (series often up to 46.2 µM), for inactives: top-dose activity change, negative = growth inhibition, most hits filed as inhibitors; 420,000 compounds, 12% hits; AID 686979; also: potency is read from the fitted curve at half-maximal effect; % is scaled to controls: 0 for no effect and ±100 for the full control effect; nearly all actives have a fitted effect of over 55% in size
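Cell growth measured by CellTiter-Glo luminescence after a minimum 48 h, 37 C compound exposure with 20 nM CPT in Tdp1-knockout DT40 cells stably expressing hTDP1, seeded 400/well; qHTS titration format.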
DT40 TDP1 no CPT – qHTS for Inhibitors of human tyrosyl-DNA phosphodiesterase 1 (TDP1): qHTS in cells in absence of CPT; Potency, µM (series often up to 46.2 µM), for the others: at the top dose activity change, negative = growth inhibition, usual class: inhibitors; 420,000 compounds, 15% hits; AID 686978, 2013; DT40 Tdp1-/- hTDP1 cells, no CPT, ATP luminescence, 48 h; also: potency is read from the fitted curve at half-maximal effect; % is scaled to controls: 0 for no effect and ±100 for the full control effect; nearly all actives have a fitted effect of over 55% in size
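Luminescent ATP content (CellTiter-Glo) served as the growth readout. Knockout chicken DT40 cells expressing human TDP1 were exposed to compounds without camptothecin for a minimum 48 hr at 37 °C.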
S-ASM inh – inhibitors of human secretory acid sphingomyelinase; P17405; placental ASM, HMU-PC fluorogenic substrate, 60 min; Potency, µM (doses to about 57.5 µM), for the others: at the top dose activity change, negative = inhibition, hits mostly inhibitors; 340,000 compounds, 0.006% hits; also: potency is read from the fitted curve at half-maximal effect
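HMU-PC0 cleavage (9 uM final) by human placental ASM, 60 min at 37 °C following 10 min compound exposure at RT; stopped at pH 10, fluorescence Ex 386/Em 447 nm.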
IL1B secr inh – blocks inflammasome-driven IL-1 beta release; THP-1 LPS/ATP IL-1B secretion, AlphaLISA, 16 h; active compounds read low; activity change, % at 57.5 µM; 360,000 compounds, 4.7% hits; AID 743279; in the data active = activity change below about -50%; inconclusive = mostly about -30% to -49%; also: % is scaled to controls: 0 for no effect and ±100 for the full control effect
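Secreted IL-1B measured by AlphaLISA bead assay after 16 h compound exposure of THP-1 cells; compounds (final up to 57.5 uM) added 1 h before LPS (250 ng/mL) and ATP (1.25 mM) stimulation; lower signal means less secretion.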
TGFb SMAD3 inh – blocks TGF-b signaling; 410,000 compounds, 1.2% hits; HepG2 CAGA-GFP TGF-b/SMAD3 reporter, GFP fluorescence, 18 h; TGF-beta stimulated, 500 pg/mL final; Potency, µM (top dose mostly 46.1 µM), for inactives: top-dose activity, negative = inhibition, usual class: inhibitors; also: potency is read from the fitted curve at half-maximal effect; % is scaled to controls: 0 for no effect and ±100 for the full control effect; nearly all actives have a fitted effect of over 65% in size
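Cell-based qHTS in HEPG2 carrying a CAGA-GFP Smad reporter; compounds added before 500 pg/mL final TGF-beta, 18 h incubation at 37 degrees C, GFP fluorescence quantified per cell by imaging cytometry.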
The depositor's hits bear a star; ? = inconclusive; / = no result shown. Unless noted, calls follow the shape of the dose curve; as a rule, active = well fitted curve in the direction sought with a large enough effect; inconclusive = small, poorly fitted or top-dose-only effect, or another doubt; inactive = no such curve, though single readings can be large; an effect the other way counts as inactive or inconclusive.

SMILES	HepG2 tox	TDP1 cell CPT	DT40 TDP1 no CPT	S-ASM inh	IL1B secr inh	TGFb SMAD3 inh
N=c1c(S(=O)(=O)c2ccc(Cl)cc2)cc2c(=O)n3ccccc3nc2n1C1CCCCC1	2%	?	?	-18%	-20	26%
CCOc1cc(CNc2ccc(S(N)(=O)=O)cc2)cc(Cl)c1OC	-1%	?	?	-10%	-10	0%
Cc1cc(NC(=O)COc2ccc3c(C)c(C)c(=O)oc3c2)no1	-12%	0%	8%	/	-7	-4%
COc1ccc(C(=O)NCCc2nnc3n2CCN(CC2CC=CCC2)CC3)cc1 (stereo unspecified)	/	-6%	-8%	/	/	/
COc1ccc(-c2cnnn2-c2ccc(NC(=O)c3c(F)cccc3F)cc2)cc1	-5%	12µM*	26µM*	/	/	?
COc1ccc(OC)c(-c2nnc3n2N=C(c2ccc(OC)c(OCC4CC4)c2)CS3)c1	-26%	/	/	-13%	/	7.9µM*
COc1cc(NC(=O)c2nn(C)c3c2COc2ccccc2-3)cc(OC)c1OC	-27%	4.6µM*	3.3µM*	/	/	-19%
CCOc1ccc(OCC)c(NC(=O)CN2CCN(c3cccc(C)c3)C(C)C2)c1 (stereo unspecified)	-3%	15µM*	15µM*	-13%	-25	-5%
CCCOc1ccc(C(=O)NNC(=S)NC(=O)c2ccccc2)cc1	-16%	?	16µM*	-8%	8	-13%
COc1cccc(CNC(=O)C2=C(C)C(=O)OC23CCCCCC3)c1	-22%	-19%	-27%	/	/	0%
COc1ccc(Br)cc1/C=N/Nc1ccccn1	-28%	?	8%	1%	-6	?
CCOc1cc(CNC2CCCC2)cc(Cl)c1OCc1ccc(F)cc1	11µM*	15µM*	23µM*	-2%	-80*	?
Cc1cc(C)cc(-c2nc(-c3ccncc3)no2)c1	-8%	?	?	1%	1	-3%
c1ccc(SSc2ccccn2)nc1	-40%	2.9µM*	4.6µM*	4%	-91*	?
O=C(CSc1nc2ccc(Cl)cc2[nH]1)NC1CCCC1	-6%	-16%	-30%	4%	0	-20%
COc1ccc(-c2nc3c(C(=O)NCCN(C)C)cccc3c3ccccc23)cc1	18µM*	1.3µM*	4.1µM*	26%	-100*	0%
Cc1cc(SCC(=O)Nc2ccc(Cl)cc2)nc2ccccc12	0%	-16%	?	/	/	-6%
CCOc1ccc(CCNC(=O)CN2C(=O)COc3ccc(S(=O)(=O)N4CCCC4)cc32)cc1	-2%	?	?	/	/	?
CC(C)C[C@H]1CN([C@@H](Cc2ccccc2)CN2CCC[C@@H]2CN2C(=O)C(=O)NC[C@@H]2Cc2ccc(O)cc2)C(=O)C(=O)N1CC1CCCCCC1	-9%	?	?	/	-17	?
CCN(CC)c1ccc(NC2CC(=O)N(CCc3ccc(OC)cc3)C2=O)cc1 (stereo unspecified)	-6%	13µM*	15µM*	-3%	-10	-16%
CCCCNc1cccc2c1S(=O)(=O)N(CCCC)CC(COCc1ccccc1)O2 (stereo unspecified)	-4%	?	16µM*	-1%	2	4%
